Here are results for 10 compounds from PubChem BioAssay.

For orientation: inhibition means the drop in the measured response relative to a control, in per cent.

Assay [1] in a line: inhibitors of TNFa-induced NFkB p65 translocation, primary screen, imaging, HUVEC, MLSMR starter and 10KST1 sets (AID 438;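 active = inhibition above 20% together with a positive visual image hit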;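 note: compound added about 3h40 before a 20 min TNFalpha stimulation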;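 for inhibition: signal is the nuclear over cytoplasmic p65 intensity ratio per well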). The following applies: HUVEC TNFa-induced p65 nuclear translocation; cell count: measured here: nuclei count (cytotoxicity indicator), at 2.08 µM; inhibition: at 2 µM, stronger effect = higher value, 0% TNFa-plus-vehicle, 100% no-TNFa wells.
Assay [2] can be described thus: inhibitors of mutant huntingtin aggregation, primary screen, imaging, exon1htt(103Q)mCFP cells, high-content imaging (AID 483;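 active = visual image review flags a hit and inhibition of aggregation exceeds 20%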;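 note: compound exposure lasted 3 days before fixation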;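 for nuclei count: percent of the per-plate median nuclei count of sample wells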). Conditions: exon1htt(103Q)mCFP cell line, aggregate imaging, at 2 µM; inhibition of aggregation: stronger effect = higher value; nuclei count: measured here: cell count, toxicity.
A short description of assay [3]: inhibitors of E-selectin induction by TNFa, primary screen, imaging, HUVEC, immunofluorescence, MLSMR starter and 10KST1 sets (AID 487;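 active = visually confirmed hit in the image check and inhibition above 20%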;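 for inhibition: signal is fraction of cell area covered by stained E-selectin grains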;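 for nuclei count: 100% = median nuclei count of all wells on the same plate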). The following applies: HUVEC TNFalpha-induced E-selectin immunofluorescence imaging, at 2 µM; inhibition: stronger effect = higher value; nuclei count: measured here: cell number, toxicity.
Assay [4] has as its target Voltage-gated potassium channel subunit beta-2 (Rattus norvegicus) (UniProt P62483). Description: KvBeta enzyme negative modulators, primary screen, biochemical, NADPH fluorescence (AID 622;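 active = fluorescence slope higher than the sample average by over 3 SD, cut at about -0.22 in these data, passing the limit was not always enough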;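 note: slope of raw intensity against log time taken from 70 to 1610 s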). The following applies: recombinant KvBeta, 4-cyanobenzaldehyde reduction, at 10 µM, stronger effect = higher value.
The target is the same in assay [5]. Description: KvBeta positive modulators, primary screen, biochemical, NADPH fluorescence (AID 623).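 Note: fluorescence intensity change per second fitted from 20 to 320 s.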 The following applies: Recombinant KvBeta, NADPH fluorescence decrease slope, 10 min; at 10 µM; stronger effect = lower value.
For assay [6], the target named is Alpha-2C adrenergic receptor (Homo sapiens) (UniProt P18825). Description: modulators of alpha2C/GIRK thallium flux, primary screen, cell-based, HEK293 alpha2C/GIRK1/2 (AID 624;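 active = fluorescence slope after compound addition differing from the mean of all screened samples at 99.7% confidence, in either direction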;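 note: slope of fluorescence ratio to pre-addition baseline per second over 15 to 24 s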). The following applies: thallium flux BTC fluorescence, at 10 µM, actives lie on both sides.
Alpha-2C adrenergic receptor (Homo sapiens), sequence (P18825 whole entry, looked up): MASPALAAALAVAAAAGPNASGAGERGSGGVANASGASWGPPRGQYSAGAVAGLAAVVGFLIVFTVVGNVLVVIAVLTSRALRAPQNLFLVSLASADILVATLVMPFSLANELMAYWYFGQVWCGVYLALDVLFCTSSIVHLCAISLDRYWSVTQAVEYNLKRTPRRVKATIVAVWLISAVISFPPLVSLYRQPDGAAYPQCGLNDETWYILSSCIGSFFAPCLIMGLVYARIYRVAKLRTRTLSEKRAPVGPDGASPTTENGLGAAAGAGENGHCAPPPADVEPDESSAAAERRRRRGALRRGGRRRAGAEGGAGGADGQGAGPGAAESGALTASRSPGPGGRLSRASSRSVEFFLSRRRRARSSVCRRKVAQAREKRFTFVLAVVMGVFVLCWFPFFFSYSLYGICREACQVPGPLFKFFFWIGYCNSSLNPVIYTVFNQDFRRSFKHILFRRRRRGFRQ
Assay [7] in a line: inhibitors of Sendai virus-induced IRF3 signaling, primary screen, TLR/RLR signaling modifier project, cell-based, Sendai virus stimulus, luciferase, 10K MLSCN set (AID 602276;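 active = inhibition at or above 50% at 10 µM; inactive = inhibition below 50%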;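 note: firefly luciferase from ISG56 promoter only with Renilla not read in this screen; 0% = Sendai virus plus DMSO and 100% = medium plus DMSO without virus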). The following applies: HEK293 RL24 IRF3 luciferase reporter, at 10 µM, stronger effect = higher value.
Assay [8] in a line: inhibitors of poly I:C-induced TLR3 signaling, primary screen, cell-based, poly I:C stimulus, luciferase, 10K MLSCN set (AID 602277;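 active = inhibition of the reporter signal at or above 50%; inactive = inhibition below 50%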). The following applies: HEK293-TLR3 RL24 IRF3 luciferase reporter, at 10 µM, stronger effect = higher value.

Active and inactive are the calls of the source.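 Rule for the calls, unless noted: active = NADPH fluorescence slope more negative than the mean of all samples by about 3 SD, 99.7% confidence; inactive = the rest.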

Voltage-gated potassium channel subunit beta-2 (Rattus norvegicus), sequence (P62483 whole entry, looked up): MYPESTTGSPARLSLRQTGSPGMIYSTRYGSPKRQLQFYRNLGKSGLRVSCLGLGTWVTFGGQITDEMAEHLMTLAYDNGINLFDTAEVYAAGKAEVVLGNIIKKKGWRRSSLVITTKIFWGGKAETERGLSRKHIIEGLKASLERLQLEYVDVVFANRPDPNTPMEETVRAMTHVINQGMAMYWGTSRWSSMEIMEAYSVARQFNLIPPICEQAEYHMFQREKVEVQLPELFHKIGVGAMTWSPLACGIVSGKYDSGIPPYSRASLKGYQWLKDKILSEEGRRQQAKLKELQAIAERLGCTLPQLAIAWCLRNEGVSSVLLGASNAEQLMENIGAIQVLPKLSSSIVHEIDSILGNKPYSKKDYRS

Regarding `Cn1c(=O)[nH]c(=O)c2c1nc(CN1CCN(c3cccc(Cl)c3)CC1)n2CCc1ccccc1`, in assay [1], the cell count was 683. Further, the inhibition in assay [1] is -9.7% (inactive); in assay [3], -90.8% (inactive); in assay [7] it was -13.9% (inactive); in assay [8], -0.338% (inactive). For the same compound, the inhibition of aggregation in assay [2] is 6.6% (inactive). Besides, the nuclei count came to 107% in assay [2] and 87.9% in assay [3]. Further, the fluorescence slope in assay [4] was -0.587 (inactive). In addition, the NADPH fluorescence slope in assay [5] was 8.1e-06 (inactive). The slope in assay [6] was 0.00654 (inactive).

On to `COc1ccc(S(=O)(=O)N2CCSC2c2ccccc2)cc1` (stereo not given), for which the cell count in assay [1] is 449. Further, the inhibition in assay [1] was -3.1% (inactive); in assay [3], -84.6% (inactive); in assay [7], -1.99% (inactive); in assay [8], 22.7% (inactive). In addition, in assay [2], the inhibition of aggregation is -10.4% (inactive). Further, the nuclei count turned out to be 106% in assay [2] and 97.9% in assay [3]. Besides, in assay [4], the fluorescence slope is -0.463 (inactive). In assay [5], the NADPH fluorescence slope is -3.5e-05 (inactive). The slope in assay [6] is 0.00496 (inactive).

Regarding `Oc1ccc2cccnc2c1`, the cell count in assay [1] worked out at 719. The inhibition in assay [1] is -12.9% (inactive); in assay [3] it was -44.3% (inactive); in assay [7] it was -2.36% (inactive); in assay [8], 0.747% (inactive). Also, the inhibition of aggregation in assay [2] is -15.8% (inactive). The nuclei count was found to be 100% in assay [2] and 118% in assay [3]. Besides, the fluorescence slope in assay [4] was -0.12 (active). The NADPH fluorescence slope in assay [5] is 2.2e-05 (inactive). For the same compound, the slope in assay [6] was 0.00432 (inactive).

Consider `c1ccc(OCc2nc(-c3ccccc3)no2)cc1`, for which the cell count in assay [1] was 300. The inhibition was 2.6% (inactive) in assay [1], -72.6% (inactive) in assay [3], -80.4% (inactive) in assay [7] and -193% (inactive) in assay [8]. Also, the inhibition of aggregation in assay [2] was 12.9% (inactive). In addition, the nuclei count came out at 87.7% in assay [2] and 91.1% in assay [3]. Also, in assay [4], the fluorescence slope is -0.539 (inactive). Besides, the NADPH fluorescence slope in assay [5] is 4.5e-05 (inactive). In addition, the slope in assay [6] was 0.0046 (inactive).

As to `COc1cc2c(C#N)c(N3CCOCC3)nc(N)c2c(N)n1`, the cell count in assay [1] is 694. The inhibition in assay [1] is -7.8% (inactive); in assay [3], -22.5% (inactive); in assay [7] it was 15.2% (inactive); in assay [8] it was 46.9% (inactive). The inhibition of aggregation in assay [2] is -18.2% (inactive). For the same compound, the nuclei count was found to be 117% in assay [2] and 114% in assay [3]. Also, the fluorescence slope in assay [4] is -0.0448 (inactive). Further, the NADPH fluorescence slope in assay [5] was -2.1e-06 (inactive). In assay [6], the slope is 0.00579 (inactive).

Turning to `COc1ccc(C(=O)c2ccc(OC)c(N)c2)cc1N`, the cell count in assay [1] is 298. The inhibition in assay [1] was -11.7% (inactive); in assay [3], -187% (inactive); in assay [7] it was 35% (inactive); in assay [8], 27.2% (inactive). The inhibition of aggregation in assay [2] is -64.9% (inactive). In addition, the nuclei count in assay [2] was determined as 3.2%; in assay [3], 111%. For the same compound, the fluorescence slope in assay [4] is -0.465 (inactive). Moreover, in assay [5], the NADPH fluorescence slope is -7.4e-05 (inactive). The slope in assay [6] is 0.00541 (inactive).

Take `COC(=O)c1ccc(C2CC(=O)Nc3cc(OC)c(OC)c(OC)c32)cc1` (stereo not given): the cell count in assay [1] was 416. Besides, the inhibition was 3.3% (inactive) in assay [1], -82.3% (inactive) in assay [3], 11.7% (inactive) in assay [7] and 25.2% (inactive) in assay [8]. Also, the inhibition of aggregation in assay [2] is 11.2% (inactive). Also, the nuclei count worked out at 90.4% in assay [2] and 157% in assay [3]. The fluorescence slope in assay [4] was -0.424 (inactive). Besides, the NADPH fluorescence slope in assay [5] was -3.3e-05 (inactive). For the same compound, the slope in assay [6] is 0.00514 (inactive).

As to `CCOC(=O)N1CCC(NC(=O)c2cc3c(=O)n(C)c4ccccc4c3n2C)CC1`, the cell count in assay [1] was 701. Besides, the inhibition is -2.8% (inactive) in assay [1], -50.1% (inactive) in assay [3], 4.95% (inactive) in assay [7] and 28.7% (inactive) in assay [8]. Besides, the inhibition of aggregation in assay [2] was 4.2% (inactive). Moreover, the nuclei count in assay [2] came to 140%; in assay [3], 112%. Also, the fluorescence slope in assay [4] was -0.416 (inactive). Also, the NADPH fluorescence slope in assay [5] is -6.5e-05 (inactive). In addition, the slope in assay [6] is 0.00503 (inactive).

For `COc1ccc(OC)c(S(=O)(=O)N2CCC(C(=O)NCC3CCCO3)CC2)c1` (stereo not given), in assay [1], the cell count turned out to be 268. Also, the inhibition in assay [1] was 1.3% (inactive); in assay [3], -34.4% (inactive); in assay [7] it was 14.9% (inactive); in assay [8], 20.2% (inactive). Further, the inhibition of aggregation in assay [2] is 10.7% (inactive). Besides, the nuclei count in assay [2] was 100%; in assay [3] it was 115%. For the same compound, in assay [4], the fluorescence slope was -0.352 (inactive). The NADPH fluorescence slope in assay [5] was 2.2e-05 (inactive). In addition, the slope in assay [6] was 0.00611 (inactive).

Consider `CCC(c1nnnn1Cc1ccco1)N(CCc1ccccc1)Cc1cc2cccc(C)c2[nH]c1=O` (stereo not given), for which the cell count in assay [1] was determined as 788. Moreover, the inhibition in assay [1] is -8.4% (inactive); in assay [3], -19.1% (inactive); in assay [7], 25.2% (inactive); in assay [8], 31.5% (inactive). Moreover, in assay [2], the inhibition of aggregation is -2.2% (inactive). The nuclei count in assay [2] came to 86.2%; in assay [3] it was 110%. The fluorescence slope in assay [4] is -0.396 (inactive). Also, the NADPH fluorescence slope in assay [5] was -1.9e-05 (inactive). Besides, in assay [6], the slope was 0.00487 (inactive).
